Assay results published in PMC7862700, “An all-to-all approach to the identification of sequence-specific readers for epigenetic DNA modifications on cytosine”.

What was measured:
Assay in all cases: DAPPL (digital affinity profiling via proximity ligation, sequencing); 10 mM Tris-HCl pH 7.5, 50 mM NaCl, 1 mM DTT, 4% glycerol, room temperature, 30 min; GST-TFs on glutathione beads, 16-mer random dsDNA library, 0.1% formaldehyde crosslink after washing; high values mean tight binding
Settings in all cases: protein: recombinant; tags: N-terminal GST; dsDNA, one strand shown
FLI1 = target: T1, FLI1 (Homo sapiens, UniProt Q01543 1-452)
T1 sequence: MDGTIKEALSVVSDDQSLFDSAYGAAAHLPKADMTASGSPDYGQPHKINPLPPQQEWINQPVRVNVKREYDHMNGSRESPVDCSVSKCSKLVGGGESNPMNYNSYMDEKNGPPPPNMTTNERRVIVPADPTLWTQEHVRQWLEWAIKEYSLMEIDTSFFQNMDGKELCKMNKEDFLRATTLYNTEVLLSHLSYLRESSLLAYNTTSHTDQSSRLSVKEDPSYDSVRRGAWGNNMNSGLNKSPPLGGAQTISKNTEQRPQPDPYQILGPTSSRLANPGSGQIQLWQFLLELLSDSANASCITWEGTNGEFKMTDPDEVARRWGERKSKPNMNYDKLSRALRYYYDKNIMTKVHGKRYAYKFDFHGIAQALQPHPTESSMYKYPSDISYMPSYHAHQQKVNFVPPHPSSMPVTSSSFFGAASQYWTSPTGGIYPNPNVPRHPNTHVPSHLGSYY
How it was run: (§1)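 Pools were built from human transcription factors expressed in yeast as GST fusions, captured on glutathione beads and DNA-barcoded, along with a tag-only sample. Incubation with 200 nmole of a 16-mer random double-stranded DNA library lasted 30 min at room temperature in Tris/NaCl/DTT/glycerol buffer, and was followed by washing, 0.1% formaldehyde crosslinking, proximity ligation, PCR amplification and Illumina NextSeq500 sequencing. Binding signal is the quotient of each hexamer's read frequency for a factor and its frequency for the tag-only sample.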

ERG = target: T2, ERG (Homo sapiens, UniProt P11308 1-479)
T2 sequence: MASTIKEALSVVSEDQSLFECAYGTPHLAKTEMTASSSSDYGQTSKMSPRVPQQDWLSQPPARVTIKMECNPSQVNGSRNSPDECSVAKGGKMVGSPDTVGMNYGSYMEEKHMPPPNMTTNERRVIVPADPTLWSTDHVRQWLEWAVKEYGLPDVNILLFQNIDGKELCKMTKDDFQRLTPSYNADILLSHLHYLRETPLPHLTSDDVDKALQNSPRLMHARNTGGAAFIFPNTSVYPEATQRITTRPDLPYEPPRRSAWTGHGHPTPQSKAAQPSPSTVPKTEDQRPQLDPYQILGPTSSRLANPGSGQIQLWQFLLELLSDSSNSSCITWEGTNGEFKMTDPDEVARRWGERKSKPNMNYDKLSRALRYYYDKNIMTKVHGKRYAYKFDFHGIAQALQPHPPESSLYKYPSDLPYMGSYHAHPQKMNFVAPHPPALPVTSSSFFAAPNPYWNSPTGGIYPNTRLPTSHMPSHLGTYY
How it was run: as §1

EHF = target: T3, EHF (Homo sapiens, UniProt Q9NZC4 1-300)
T3 sequence: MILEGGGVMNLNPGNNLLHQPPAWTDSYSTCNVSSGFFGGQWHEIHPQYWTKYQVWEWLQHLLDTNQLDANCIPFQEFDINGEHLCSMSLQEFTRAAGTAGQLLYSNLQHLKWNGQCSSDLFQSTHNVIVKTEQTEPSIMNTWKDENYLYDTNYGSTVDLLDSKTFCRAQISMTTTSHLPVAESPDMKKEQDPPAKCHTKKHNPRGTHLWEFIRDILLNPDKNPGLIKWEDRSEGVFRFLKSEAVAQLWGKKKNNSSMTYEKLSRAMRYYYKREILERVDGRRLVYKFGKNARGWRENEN
How it was run: as §1

SPI1 = SPI1 (Homo sapiens, UniProt P17947 1-270)
How it was run: as §1

SPIB = SPIB (Homo sapiens, UniProt Q01892 1-262)
How it was run: as §1

ELK3 = target: T4, ELK3 (Homo sapiens, UniProt P41970 1-407)
T4 sequence: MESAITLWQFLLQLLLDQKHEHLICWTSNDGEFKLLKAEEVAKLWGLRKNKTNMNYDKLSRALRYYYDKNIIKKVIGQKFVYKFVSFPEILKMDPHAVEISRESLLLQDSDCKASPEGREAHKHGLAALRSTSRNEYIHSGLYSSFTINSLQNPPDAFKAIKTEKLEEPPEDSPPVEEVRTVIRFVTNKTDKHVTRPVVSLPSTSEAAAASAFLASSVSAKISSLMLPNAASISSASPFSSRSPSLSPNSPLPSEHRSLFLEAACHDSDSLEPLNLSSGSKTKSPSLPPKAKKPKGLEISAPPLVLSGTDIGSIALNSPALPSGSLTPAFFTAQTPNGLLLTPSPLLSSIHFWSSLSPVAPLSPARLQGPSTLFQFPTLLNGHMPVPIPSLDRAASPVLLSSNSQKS
How it was run: as §1

ETV5 = ETV5 (Homo sapiens, UniProt P41161 1-510)
How it was run: as §1

ETV2 = target: T5, ETV2 (Homo sapiens, UniProt O00321 1-342)
T5 sequence: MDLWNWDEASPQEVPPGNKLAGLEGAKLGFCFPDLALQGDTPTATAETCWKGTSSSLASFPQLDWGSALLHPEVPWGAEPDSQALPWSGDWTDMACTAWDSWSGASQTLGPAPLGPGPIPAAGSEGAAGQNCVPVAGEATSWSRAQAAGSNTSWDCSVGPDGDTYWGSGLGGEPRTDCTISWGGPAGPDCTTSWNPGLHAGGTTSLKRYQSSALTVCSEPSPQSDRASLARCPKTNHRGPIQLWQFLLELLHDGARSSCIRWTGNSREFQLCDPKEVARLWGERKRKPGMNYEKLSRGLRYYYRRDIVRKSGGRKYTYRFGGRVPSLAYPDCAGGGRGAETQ
How it was run: as §1

ERF = target: T6, ERF (Homo sapiens, UniProt P50548 1-548)
T6 sequence: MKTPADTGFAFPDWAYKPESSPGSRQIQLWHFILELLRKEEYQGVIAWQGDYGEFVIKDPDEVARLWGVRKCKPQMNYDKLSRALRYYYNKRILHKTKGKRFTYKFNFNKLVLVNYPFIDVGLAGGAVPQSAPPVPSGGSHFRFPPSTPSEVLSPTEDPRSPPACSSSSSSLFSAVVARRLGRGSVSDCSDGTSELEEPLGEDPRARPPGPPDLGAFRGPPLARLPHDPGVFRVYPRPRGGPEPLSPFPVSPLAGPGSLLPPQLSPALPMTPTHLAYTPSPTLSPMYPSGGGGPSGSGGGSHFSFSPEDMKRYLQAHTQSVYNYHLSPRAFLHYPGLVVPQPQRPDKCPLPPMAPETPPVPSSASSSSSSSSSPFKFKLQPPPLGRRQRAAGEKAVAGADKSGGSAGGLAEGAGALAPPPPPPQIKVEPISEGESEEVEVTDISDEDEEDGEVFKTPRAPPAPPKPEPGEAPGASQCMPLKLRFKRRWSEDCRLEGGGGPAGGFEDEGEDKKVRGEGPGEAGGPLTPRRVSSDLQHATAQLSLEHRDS
How it was run: as §1

ETV3 = target: T7, ETV3 (Homo sapiens, UniProt P41162-2 1-143)
T7 sequence: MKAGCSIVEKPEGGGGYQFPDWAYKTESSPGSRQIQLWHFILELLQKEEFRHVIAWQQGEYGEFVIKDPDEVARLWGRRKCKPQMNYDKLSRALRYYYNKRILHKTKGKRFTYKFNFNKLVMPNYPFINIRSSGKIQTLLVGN
How it was run: as §1

ETV6 = ETV6 (Homo sapiens, UniProt P41212 1-452)
How it was run: as §1

ELK1 = target: T8, ELK1 (Homo sapiens, UniProt P19419 1-428)
T8 sequence: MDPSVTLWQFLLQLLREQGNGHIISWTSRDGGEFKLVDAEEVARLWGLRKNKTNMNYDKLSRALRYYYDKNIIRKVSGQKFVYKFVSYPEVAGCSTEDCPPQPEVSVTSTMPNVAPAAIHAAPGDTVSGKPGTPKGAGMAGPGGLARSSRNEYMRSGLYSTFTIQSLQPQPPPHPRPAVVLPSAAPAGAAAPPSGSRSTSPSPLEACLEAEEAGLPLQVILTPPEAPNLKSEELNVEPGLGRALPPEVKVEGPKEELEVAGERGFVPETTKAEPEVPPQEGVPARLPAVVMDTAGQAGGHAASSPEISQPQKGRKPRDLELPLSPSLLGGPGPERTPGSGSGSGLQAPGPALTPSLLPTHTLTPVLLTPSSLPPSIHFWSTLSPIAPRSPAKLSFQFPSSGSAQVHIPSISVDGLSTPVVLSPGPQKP
How it was run: as §1

ELF3 = target: T9, ELF3 (Homo sapiens, UniProt P78545 1-371)
T9 sequence: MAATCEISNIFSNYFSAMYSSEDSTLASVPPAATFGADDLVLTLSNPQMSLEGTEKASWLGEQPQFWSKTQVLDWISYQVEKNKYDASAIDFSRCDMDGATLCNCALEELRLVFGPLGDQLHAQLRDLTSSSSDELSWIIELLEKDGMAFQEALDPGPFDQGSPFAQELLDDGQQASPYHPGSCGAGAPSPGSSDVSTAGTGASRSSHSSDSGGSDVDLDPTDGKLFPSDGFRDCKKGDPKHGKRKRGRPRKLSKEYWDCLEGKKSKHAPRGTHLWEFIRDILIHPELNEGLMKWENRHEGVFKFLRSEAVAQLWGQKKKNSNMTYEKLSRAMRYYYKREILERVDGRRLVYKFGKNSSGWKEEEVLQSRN
How it was run: as §1

ETV1 = ETV1 (Homo sapiens, UniProt P50549 1-477)
How it was run: as §1

ETV3L = target: T10, ETV3L (Homo sapiens, UniProt Q6ZN32 1-361)
T10 sequence: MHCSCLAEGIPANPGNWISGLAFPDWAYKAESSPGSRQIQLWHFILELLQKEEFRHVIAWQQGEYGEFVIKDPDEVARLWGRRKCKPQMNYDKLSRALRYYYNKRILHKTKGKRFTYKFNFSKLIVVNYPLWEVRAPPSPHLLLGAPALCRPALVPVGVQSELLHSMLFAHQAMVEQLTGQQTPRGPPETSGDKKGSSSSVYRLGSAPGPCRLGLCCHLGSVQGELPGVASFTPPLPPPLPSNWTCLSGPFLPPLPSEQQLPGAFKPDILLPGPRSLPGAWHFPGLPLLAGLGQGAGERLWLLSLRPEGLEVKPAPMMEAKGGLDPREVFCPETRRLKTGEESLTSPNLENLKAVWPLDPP
How it was run: as §1

ETS2 = target: T11, ETS2 (Homo sapiens, UniProt P15036 1-469)
T11 sequence: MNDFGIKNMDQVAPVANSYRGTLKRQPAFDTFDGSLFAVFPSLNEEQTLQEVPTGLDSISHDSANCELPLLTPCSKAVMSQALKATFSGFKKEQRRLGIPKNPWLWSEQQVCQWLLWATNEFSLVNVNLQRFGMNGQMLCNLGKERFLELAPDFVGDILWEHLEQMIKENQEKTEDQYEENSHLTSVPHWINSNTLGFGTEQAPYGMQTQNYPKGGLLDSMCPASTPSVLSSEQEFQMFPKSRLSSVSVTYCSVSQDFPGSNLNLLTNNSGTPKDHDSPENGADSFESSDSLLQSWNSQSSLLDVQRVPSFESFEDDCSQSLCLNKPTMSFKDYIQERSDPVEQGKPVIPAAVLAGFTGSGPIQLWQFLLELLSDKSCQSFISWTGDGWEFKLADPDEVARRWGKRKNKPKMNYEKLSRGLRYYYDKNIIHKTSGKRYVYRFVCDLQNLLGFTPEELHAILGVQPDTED
How it was run: as §1

ETV7 = target: T12, ETV7 (Homo sapiens, UniProt Q9Y603 1-341)
T12 sequence: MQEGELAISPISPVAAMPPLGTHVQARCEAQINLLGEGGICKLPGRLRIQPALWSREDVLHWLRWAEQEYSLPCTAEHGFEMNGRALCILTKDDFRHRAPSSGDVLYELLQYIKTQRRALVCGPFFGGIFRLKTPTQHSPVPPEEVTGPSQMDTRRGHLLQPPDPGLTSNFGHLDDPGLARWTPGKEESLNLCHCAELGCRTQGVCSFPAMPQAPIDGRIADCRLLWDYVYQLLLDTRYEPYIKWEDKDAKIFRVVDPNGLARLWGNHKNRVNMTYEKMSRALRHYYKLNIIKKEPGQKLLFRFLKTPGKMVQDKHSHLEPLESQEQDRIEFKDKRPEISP
How it was run: as §1

Chain of SPIB (Q01892 whole entry): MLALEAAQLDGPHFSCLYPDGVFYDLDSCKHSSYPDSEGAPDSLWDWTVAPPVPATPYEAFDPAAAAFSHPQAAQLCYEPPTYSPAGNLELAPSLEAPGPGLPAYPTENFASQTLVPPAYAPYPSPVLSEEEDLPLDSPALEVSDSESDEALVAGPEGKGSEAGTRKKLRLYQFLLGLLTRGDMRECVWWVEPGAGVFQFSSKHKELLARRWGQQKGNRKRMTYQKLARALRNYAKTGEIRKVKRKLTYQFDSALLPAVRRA
Chain of ETV5 (P41161 whole entry): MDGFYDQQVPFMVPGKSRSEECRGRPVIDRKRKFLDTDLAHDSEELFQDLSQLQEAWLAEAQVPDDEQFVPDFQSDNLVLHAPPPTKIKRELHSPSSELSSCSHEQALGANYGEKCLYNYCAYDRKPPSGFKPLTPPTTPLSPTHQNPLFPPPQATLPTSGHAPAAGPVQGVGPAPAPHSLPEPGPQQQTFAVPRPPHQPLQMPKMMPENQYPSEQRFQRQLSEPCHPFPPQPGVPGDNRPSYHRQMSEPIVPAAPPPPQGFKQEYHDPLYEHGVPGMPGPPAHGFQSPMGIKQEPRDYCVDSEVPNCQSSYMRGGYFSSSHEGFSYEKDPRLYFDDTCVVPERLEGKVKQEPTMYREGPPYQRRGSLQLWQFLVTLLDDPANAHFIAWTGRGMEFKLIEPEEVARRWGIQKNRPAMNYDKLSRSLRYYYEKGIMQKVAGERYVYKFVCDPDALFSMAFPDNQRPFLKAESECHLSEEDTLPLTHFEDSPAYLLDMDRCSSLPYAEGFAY
Chain of ETV6 (P41212 whole entry): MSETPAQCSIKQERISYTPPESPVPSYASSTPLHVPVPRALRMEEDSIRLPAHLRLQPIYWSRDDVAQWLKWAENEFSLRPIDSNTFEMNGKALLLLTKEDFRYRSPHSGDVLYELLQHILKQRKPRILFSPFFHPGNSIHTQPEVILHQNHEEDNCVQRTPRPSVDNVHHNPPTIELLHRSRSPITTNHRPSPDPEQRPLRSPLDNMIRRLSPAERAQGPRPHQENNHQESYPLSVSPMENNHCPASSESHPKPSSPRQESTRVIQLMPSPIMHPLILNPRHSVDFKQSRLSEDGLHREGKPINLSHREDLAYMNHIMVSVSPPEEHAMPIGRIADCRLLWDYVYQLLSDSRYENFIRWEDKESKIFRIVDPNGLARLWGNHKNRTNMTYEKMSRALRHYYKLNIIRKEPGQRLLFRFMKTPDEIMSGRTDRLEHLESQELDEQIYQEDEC
Chain of ETV1 (P50549 whole entry): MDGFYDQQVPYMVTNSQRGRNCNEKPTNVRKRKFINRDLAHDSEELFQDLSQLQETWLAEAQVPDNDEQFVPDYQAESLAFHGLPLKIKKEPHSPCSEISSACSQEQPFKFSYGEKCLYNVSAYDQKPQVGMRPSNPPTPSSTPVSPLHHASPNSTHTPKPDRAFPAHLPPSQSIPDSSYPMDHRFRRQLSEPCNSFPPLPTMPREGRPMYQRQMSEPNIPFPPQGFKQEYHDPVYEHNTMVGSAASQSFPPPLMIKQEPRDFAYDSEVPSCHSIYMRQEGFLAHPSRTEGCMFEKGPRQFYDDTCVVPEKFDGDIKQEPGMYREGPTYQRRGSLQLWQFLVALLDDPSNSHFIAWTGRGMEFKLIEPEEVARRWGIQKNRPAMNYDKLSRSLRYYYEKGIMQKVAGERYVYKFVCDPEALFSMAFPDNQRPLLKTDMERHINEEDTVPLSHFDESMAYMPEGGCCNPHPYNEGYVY

Sequence | binding signal (FLI1) | binding signal (ERG) | binding signal (EHF) | binding signal (SPI1) | binding signal (SPIB) | binding signal (ELK3) | binding signal (ETV5) | binding signal (ETV2) | binding signal (ERF) | binding signal (ETV3) | binding signal (ETV6) | binding signal (ELK1) | binding signal (ELF3) | binding signal (ETV1) | binding signal (ETV3L) | binding signal (ETS2) | binding signal (ETV7)
AGTAAC | 1.02 fold enrichment (6-mer frequency, TF over GST control) | 1.02 fold enrichment (6-mer frequency, TF over GST control) | 1 fold enrichment (6-mer frequency, TF over GST control) | 1.07 fold enrichment (6-mer frequency, TF over GST control) | 1 fold enrichment (6-mer frequency, TF over GST control) | 1.01 fold enrichment (6-mer frequency, TF over GST control) | 1.03 fold enrichment (6-mer frequency, TF over GST control) | 1.05 fold enrichment (6-mer frequency, TF over GST control) | 1.01 fold enrichment (6-mer frequency, TF over GST control) | 1.09 fold enrichment (6-mer frequency, TF over GST control) | 1.09 fold enrichment (6-mer frequency, TF over GST control) | – | – | – | – | – | –
AACGGA | 1.05 fold enrichment (6-mer frequency, TF over GST control) | 1.18 fold enrichment (6-mer frequency, TF over GST control) | 1.13 fold enrichment (6-mer frequency, TF over GST control) | 1.15 fold enrichment (6-mer frequency, TF over GST control) | 1.07 fold enrichment (6-mer frequency, TF over GST control) | 1.13 fold enrichment (6-mer frequency, TF over GST control) | 1.1 fold enrichment (6-mer frequency, TF over GST control) | 1.02 fold enrichment (6-mer frequency, TF over GST control) | – | 1.08 fold enrichment (6-mer frequency, TF over GST control) | 1.2 fold enrichment (6-mer frequency, TF over GST control) | 1.08 fold enrichment (6-mer frequency, TF over GST control) | 1.03 fold enrichment (6-mer frequency, TF over GST control) | 1.11 fold enrichment (6-mer frequency, TF over GST control) | 1.01 fold enrichment (6-mer frequency, TF over GST control) | 1.15 fold enrichment (6-mer frequency, TF over GST control) | 1.01 fold enrichment (6-mer frequency, TF over GST control)
